Results filed as inconclusive are left out. Active and inactive are the calls of the source. Unless noted, the call rests on the fitted dose curve; in most records, active means well fitted curve in the direction sought with a large enough effect; inconclusive means small, poorly fitted or top-dose-only effect, or another doubt; inactive means no such curve, though single readings can be large; an effect the other way counts as inactive or inconclusive.
Assays:
[1] = AP1 Signaling Pathway (AID 357; active means well fitted curve in either direction with a large enough effect, not every such curve was filed as active; further: on the % scale 0 is the no-effect control and ±100 the full control effect); settings: ME-180 AP-1-bla reporter, EGF-induced, beta-lactamase ratio, 5 h; at 7.69 µM (top of the series) unless noted
How it was run: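 Titration-series screen for positive or negative modulators of EC50 EGF-induced signaling in ME-180 cells carrying an AP-1-driven beta-lactamase reporter. After 5 hours at 37 degrees Celsius, CCF4 460nm/530nm emission ratio gave %Activity; AC50 values derived.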

[2] = NFAT Signaling Pathway (AID 444; active means well fitted curve in either direction with a large enough effect, not every such curve was filed as active;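 further: carbachol stimulus at about its EC50 of 1 µM final; on the % scale 0 is the no-effect control and ±100 the full control effect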); settings: Jurkat NFAT-bla M1, carbachol, beta-lactamase ratio, 5 h; at 7.69 µM (top of the series) unless noted
How it was run: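 Jurkat cells carrying an NFAT-driven β-lactamase reporter and co-transfected muscarinic M1 receptor were treated with compound plus carbachol (1 uM final, an EC50 level) for 5 h at 37 °C. CCF4 loading followed for 1 h at RT; 460/530 nm ratio gave %activity.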

[3] = Stat Signaling Pathway (AID 446; active means well fitted curve in either direction with a large enough effect, not every such curve was filed as active;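 further: ME-180 cervical cancer cells given 40 pM IL-6 alongside compound; SIE-controlled beta-lactamase reporter measured as 460/530 nm FRET emission ratio; on the % scale 0 is the no-effect control and ±100 the full control effect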); settings: ME-180 SIE beta-lactamase reporter, IL-6 stimulated, 5 h; at 7.69 µM (top of the series) unless noted
How it was run: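 ME-180 SIE-bla cells; overnight plating; cpd + IL-6 40 pM, 5 h, 37 C; LiveBLAzer 2.5 h RT; 460/530 nm emission ratio. Normalized to 300 pM IL-6 and 125 nM JAK inhibitor controls.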

[4] = molecular target: Glucocorticoid receptor (Homo sapiens) (UniProt P04150); experiment: GR-GFP Redistribution (AID 450;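 active means compounds whose dose series gives a full or clear partial fitted curve of increased nuclear translocation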; further: potency means the concentration at half of the fitted maximal effect); settings: U2OS GR-GFP nuclear translocation, laser cytometry, 2 h
[5] = molecular target: Glucocorticoid receptor (Homo sapiens) (UniProt P04150); experiment: GR-EFC Redistribution (AID 451; calls by dose curve; further: potency means the concentration at half of the fitted maximal effect); settings: CHO-K1 GR-EFC translocation, beta-gal luminescence, 2 h
How it was run: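 CHO-K1 cells stably expressing nuclear-localized β-gal enzyme acceptor and GR fused C-terminally to the enzyme donor fragment; ligand-driven nuclear translocation restores β-gal by complementation. Compounds titrated up to 46 uM final, 2 h at 37 °C; luminescence read.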

[6] = molecular target: Mitogen-activated protein kinase 10 (Mus musculus) (UniProt Q61831); experiment: JNK3 AlphaScreen Assay (AID 530; active means well fitted curve in either direction with a large enough effect, not every such curve was filed as active;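 further: kinase came from lysate of stimulated human HepG2 cells; signal reports phosphorylation of biotinylated GST-cJun 1-79 at Ser73 with 10 µM ATP; on the % scale 0 is the no-effect control and ±100 the full control effect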)
How it was run: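 Inhibitors reduce antibody binding to phosphorylated biotin-cJun, lowering AlphaScreen luminescence. Lysates from HepG2 cells pre-activated by IL-1beta plus TNF-alpha supplied JNK3; compounds were titrated.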

[7] = molecular target: 3',5'-cyclic-AMP phosphodiesterase 4B (Homo sapiens) (UniProt Q07343); experiment: qHTS Assay for Inhibitors of PDE-IV (AID 607; active means well fitted activation curve with a large enough effect in the main read-out, with a control signal flat, not every such curve was filed as active; further: % of control where 0% means no effect)
How it was run: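 ACTOne HEK293 cells carry a modified cAMP-gated CNG channel and express endogenous PDE4; plated 1000 cells/well, compounds up to 22.9 uM final. Membrane-potential dye fluorescence (ex 535/em 590) was read; parental cells received 10 uM forskolin + 100 uM RO 20-1724.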

[8] = molecular target: Dual specificity protein kinase CLK4 (Homo sapiens) (UniProt Q9HAZ1); experiment: qHTS Assay for Inhibitors of CDC-like Kinase 4 (Kinase-Glo Assay) (AID 1770); further: on the % scale 0 is the no-effect control and ±100 the full control effect; nearly all actives have a fitted effect of over 65% in size
How it was run: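 Luminescent ATP-depletion read-out (Kinase-Glo) after 4.5 h room-temperature reaction of Clk4 (25 nM final) with RS peptide (100 uM) and ATP (1 uM), pH 7.5 Tris buffer with MgCl2 and DTT.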

[9] = molecular target: Dual specificity protein kinase CLK4 (Homo sapiens) (UniProt Q9HAZ1); experiment: qHTS Assay for Inhibitors of CDC-like Kinase 4 (ADP-Glo Assay) (AID 1771); further: on the % scale 0 is the no-effect control and ±100 the full control effect; nearly all actives have a fitted effect of over 70% in size
How it was run: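 Luminescence from ADP-Glo reports ADP produced by 25 nM Clk4 acting on 100 uM RS repeat peptide with 1 uM ATP over 1 hr at room temperature; residual ATP is depleted before ADP is converted to ATP for detection.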

[10] = molecular target: Dual specificity protein kinase CLK4 (Homo sapiens) (UniProt Q9HAZ1); experiment: qHTS Assay for Inhibitors of CDC-like Kinase 4 (ADP-FP Assay) (AID 1795);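 further: recombinant human CLK4 phosphorylating RS repeat peptide at 1 µM ATP; on the % scale 0 is the no-effect control and ±100 the full control effect; nearly all actives have a fitted effect of over 60% in size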
How it was run: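 Kinase activity was measured as ADP production using Transcreener orange tracer (4 nM) and ADP antibody (1 ug/mL) fluorescence polarization, with ADP calculated from a calibration curve. The 1 h reaction contained 6.25 nM Clk4, 1 uM ATP and 100 uM RS peptide at pH 7.5 with Mg2+.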

[11] = molecular target: Ubiquitin carboxyl-terminal hydrolase 1 (Homo sapiens) (UniProt O94782); experiment: Inhibitors of USP1/UAF1: Pilot qHTS (AID 504865); further: nearly all actives have a fitted effect of over 35% in size; further: potency means the concentration at half of the fitted maximal effect
How it was run: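 Deubiquitinase activity followed as kinetic rhodamine fluorescence release from 150 nM Ub-Rho. 1 nM USP1/UAF1 with compound, after 15 min room-temperature preincubation, in HEPES pH 7.8 buffer containing TCEP, EDTA, BSA and Tween-20.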

[12] = Counterscreen qHTS for small molecule stabilizers of the endoplasmic reticulum resident proteome: GLuc-NoTag assay (AID 1508627);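 further: SH-SY5Y cells given compound then 100 nM thapsigargin to empty ER calcium; 0% = thapsigargin alone and -100% = DMSO vehicle control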
How it was run: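 SH-SY5Y cells stably expressing constitutively secreted GLuc (no SERCaMP tag) were pre-incubated 5 h, treated with compound for 19 h, then 100 nM thapsigargin for 4 h at 37C; medium GLuc read by coelenterazine luminescence.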

[13] = Cell Viability qHTS for small molecule stabilizers of the endoplasmic reticulum resident proteome (AID 1508629); settings: cell viability counter-screen, 100 nM thapsigargin for final 4 h
[14] = Primary qHTS for small molecule stabilizers of the endoplasmic reticulum resident proteome: Secreted ER Calcium Modulated Protein (SERCaMP) assay (AID 1508630); further: potency means the concentration at half of the fitted maximal effect
How it was run: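 GLuc-SERCaMP-expressing SH-SY5Y cells, pretreated 16 h with compound, are challenged with thapsigargin to empty ER calcium stores; after 4 h, coelenterazine is added directly to the medium and luminescence is imaged.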

[15] = molecular target: Lysosomal acid glucosylceramidase (Homo sapiens) (UniProt P04062); experiment: Glucocerebrosidase-p2 (AID 348; in the data active means potency below about 10 µM; further: potency means the concentration at half of the fitted maximal effect); settings: purified GBA, blue fluorogenic substrate, 40 min
How it was run: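 Compounds titrated from 0.6 nM upwards against 0.2 nM enzyme in pH 5.9 citric acid/KH2PO4, taurocholate, tween-20; blue fluorogenic substrate 80 uM, 40 min room temperature, stopped and read Ex 365/Em 440 for AC50.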

[16] = molecular target: Cytochrome P450 1A2 (Homo sapiens) (UniProt P05177); experiment: p450-cyp1a2 (AID 410; calls by dose curve; further: potency means the concentration at half of the fitted maximal effect;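 on activity change, negative = inhibition: -100% = full effect of reference inhibitor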)
How it was run: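 Luminescent readout of luciferin formed from Luciferin-ME by human CYP1A2; data normalized against complete inhibition by 57 uM furafylline. Enzyme 20nM, substrate 100uM at Km, 100mM KPO4 buffer, 60 min reaction at room temperature.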

[17] = qHTS Assay for Identification of Small Molecule Agonists for Hypoxia Response Element Signaling Pathway (AID 914; active means well fitted activation curve with a large enough effect in the signal ratio, with a control signal flat, not every such curve was filed as active; the % refers to the signal ratio; further: potency means the concentration at half of the fitted maximal effect); settings: ME-180 (cervical carcinoma) HRE-bla reporter, beta-lactamase ratio, CoCl2, 17 h; activation: stronger effect = higher value
How it was run: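 AC50 values come from titration-series %Activity, taken as the 460/530nm ratio of CCF4 fluorescence (excitation 405nm). CellSensor HRE-bla ME-180 cells were treated 17 hours at 37 C with compound plus an EC50 level of CoCl2.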

[18] = qHTS Assay for Lipid Storage Modulators (AID 1519; calls by dose curve); settings: Drosophila S3 cells, BODIPY lipid droplet/cell ratio, laser cytometry, cells loaded with oleic acid; for activity change, negative = inhibition: at 57.5 µM (top of the series)
How it was run: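 Cells seeded at 5,000 per well were treated with compounds over a concentration series and loaded with oleic acid (400 uM, as added). Lipid droplet fluorescence (488 nm excitation, 500-530 nm channel) was read by laser-scanning cytometry and normalized to 20 uM Triacsin C.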

[19] = Confirmatory qHTS for small molecule stabilizers of the endoplasmic reticulum resident proteome: Secreted ER Calcium Modulated Protein (SERCaMP) assay (AID 1508628); further: nearly all actives have a fitted effect of over 40% in size; further: potency means the concentration at half of the fitted maximal effect
How it was run: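 SH-SY5Y cells stably expressing GLuc-SERCaMP, treated 16 h with compound (primary 1.53, 7.67, 38.3 uM; confirmation 11 concentrations, up to 76.6 uM), then 100 nM thapsigargin for 4 h. Secreted Gaussia luciferase in medium read by coelenterazine luminescence.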

[20] = molecular target: Cytochrome P450 3A4 (Homo sapiens) (UniProt P08684); experiment: qHTS Assay for Activators of Cytochrome P450 3A4 (AID 885); further: nearly all actives have a fitted effect of over 65% in size
How it was run: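 20nM CYP3A4 + 25uM Luciferin-PPXE (=KM), 200mM KPO4; cpd 10 min RT; NADPH regen, 60 min RT; stop w/ detection buffer, 20 min; luminescence. Normalized to 57 uM ketoconazole.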

[21] = measured here: cell count channel max response
[22] = measured here: lipid channel max response

Chain of Lysosomal acid glucosylceramidase (Homo sapiens) (P04062 whole entry, looked up): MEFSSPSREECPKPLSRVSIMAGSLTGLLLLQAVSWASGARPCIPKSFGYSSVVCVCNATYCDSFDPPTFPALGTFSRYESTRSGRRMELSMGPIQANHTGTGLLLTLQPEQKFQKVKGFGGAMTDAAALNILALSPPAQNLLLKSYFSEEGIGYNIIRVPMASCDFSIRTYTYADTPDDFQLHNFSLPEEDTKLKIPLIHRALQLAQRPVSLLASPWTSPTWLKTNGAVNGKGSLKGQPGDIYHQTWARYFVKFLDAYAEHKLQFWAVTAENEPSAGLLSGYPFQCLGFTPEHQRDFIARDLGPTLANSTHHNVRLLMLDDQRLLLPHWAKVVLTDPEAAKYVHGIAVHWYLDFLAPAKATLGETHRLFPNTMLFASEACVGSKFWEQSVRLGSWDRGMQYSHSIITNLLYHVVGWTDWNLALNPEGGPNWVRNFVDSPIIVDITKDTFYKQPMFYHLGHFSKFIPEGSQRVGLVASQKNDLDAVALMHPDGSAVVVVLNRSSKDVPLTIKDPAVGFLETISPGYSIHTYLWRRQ
Chain of Cytochrome P450 1A2 (Homo sapiens) (P05177 whole entry, looked up): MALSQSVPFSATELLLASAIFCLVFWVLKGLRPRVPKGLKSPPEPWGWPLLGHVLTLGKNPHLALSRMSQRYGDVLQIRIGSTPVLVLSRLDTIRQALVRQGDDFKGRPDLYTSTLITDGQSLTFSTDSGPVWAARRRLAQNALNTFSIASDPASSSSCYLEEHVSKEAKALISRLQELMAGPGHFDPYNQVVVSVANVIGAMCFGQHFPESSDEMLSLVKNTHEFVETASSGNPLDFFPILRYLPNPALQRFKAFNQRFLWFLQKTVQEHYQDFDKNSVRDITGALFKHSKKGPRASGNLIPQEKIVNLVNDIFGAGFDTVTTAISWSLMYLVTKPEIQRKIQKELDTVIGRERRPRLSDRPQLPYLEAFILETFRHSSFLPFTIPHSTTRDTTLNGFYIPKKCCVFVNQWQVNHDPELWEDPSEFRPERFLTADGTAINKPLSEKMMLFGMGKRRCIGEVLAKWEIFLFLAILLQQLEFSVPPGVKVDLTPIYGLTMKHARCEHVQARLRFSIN
Chain of Ubiquitin carboxyl-terminal hydrolase 1 (Homo sapiens) (O94782 whole entry, looked up): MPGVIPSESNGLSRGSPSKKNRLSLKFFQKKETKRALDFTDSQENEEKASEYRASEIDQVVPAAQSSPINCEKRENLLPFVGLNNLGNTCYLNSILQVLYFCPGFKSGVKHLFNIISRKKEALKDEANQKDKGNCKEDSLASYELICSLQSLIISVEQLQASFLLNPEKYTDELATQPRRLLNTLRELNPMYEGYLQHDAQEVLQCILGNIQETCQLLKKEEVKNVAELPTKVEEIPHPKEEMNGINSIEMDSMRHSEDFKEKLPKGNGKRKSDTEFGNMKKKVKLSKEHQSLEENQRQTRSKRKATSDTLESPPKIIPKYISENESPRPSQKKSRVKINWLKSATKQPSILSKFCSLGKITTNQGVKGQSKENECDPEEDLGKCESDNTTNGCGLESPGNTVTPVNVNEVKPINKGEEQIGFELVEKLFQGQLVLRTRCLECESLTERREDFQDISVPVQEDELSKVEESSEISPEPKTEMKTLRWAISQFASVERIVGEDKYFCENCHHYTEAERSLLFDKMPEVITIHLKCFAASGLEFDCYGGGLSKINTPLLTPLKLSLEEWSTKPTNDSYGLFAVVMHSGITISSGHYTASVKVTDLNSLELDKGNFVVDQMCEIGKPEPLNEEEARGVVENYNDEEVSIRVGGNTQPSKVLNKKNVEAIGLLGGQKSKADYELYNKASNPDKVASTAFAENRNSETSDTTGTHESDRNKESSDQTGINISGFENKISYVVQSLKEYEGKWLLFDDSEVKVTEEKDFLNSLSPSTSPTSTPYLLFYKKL
Chain of 3',5'-cyclic-AMP phosphodiesterase 4B (Homo sapiens) (Q07343 whole entry, looked up): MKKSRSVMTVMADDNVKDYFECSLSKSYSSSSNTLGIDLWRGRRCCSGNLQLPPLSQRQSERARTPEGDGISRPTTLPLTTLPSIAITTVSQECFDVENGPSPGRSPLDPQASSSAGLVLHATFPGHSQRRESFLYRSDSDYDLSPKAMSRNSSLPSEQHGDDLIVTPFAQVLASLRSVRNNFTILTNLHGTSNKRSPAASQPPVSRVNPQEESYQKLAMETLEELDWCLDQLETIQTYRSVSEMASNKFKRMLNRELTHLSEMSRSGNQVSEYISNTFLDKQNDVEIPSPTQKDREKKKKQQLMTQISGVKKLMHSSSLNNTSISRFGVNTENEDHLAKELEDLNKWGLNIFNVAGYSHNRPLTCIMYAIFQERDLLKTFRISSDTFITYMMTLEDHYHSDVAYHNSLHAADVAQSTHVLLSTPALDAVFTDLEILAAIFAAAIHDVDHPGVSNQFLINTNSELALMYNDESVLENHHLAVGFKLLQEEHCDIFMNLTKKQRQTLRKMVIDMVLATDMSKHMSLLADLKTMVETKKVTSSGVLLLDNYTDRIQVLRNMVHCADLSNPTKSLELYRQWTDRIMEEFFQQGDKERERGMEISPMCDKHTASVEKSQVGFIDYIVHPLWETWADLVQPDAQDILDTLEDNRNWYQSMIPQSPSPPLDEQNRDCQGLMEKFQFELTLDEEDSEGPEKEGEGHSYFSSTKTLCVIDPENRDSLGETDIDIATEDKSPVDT
Chain of Glucocorticoid receptor (Homo sapiens) (P04150 whole entry, looked up, the tested form may be a part): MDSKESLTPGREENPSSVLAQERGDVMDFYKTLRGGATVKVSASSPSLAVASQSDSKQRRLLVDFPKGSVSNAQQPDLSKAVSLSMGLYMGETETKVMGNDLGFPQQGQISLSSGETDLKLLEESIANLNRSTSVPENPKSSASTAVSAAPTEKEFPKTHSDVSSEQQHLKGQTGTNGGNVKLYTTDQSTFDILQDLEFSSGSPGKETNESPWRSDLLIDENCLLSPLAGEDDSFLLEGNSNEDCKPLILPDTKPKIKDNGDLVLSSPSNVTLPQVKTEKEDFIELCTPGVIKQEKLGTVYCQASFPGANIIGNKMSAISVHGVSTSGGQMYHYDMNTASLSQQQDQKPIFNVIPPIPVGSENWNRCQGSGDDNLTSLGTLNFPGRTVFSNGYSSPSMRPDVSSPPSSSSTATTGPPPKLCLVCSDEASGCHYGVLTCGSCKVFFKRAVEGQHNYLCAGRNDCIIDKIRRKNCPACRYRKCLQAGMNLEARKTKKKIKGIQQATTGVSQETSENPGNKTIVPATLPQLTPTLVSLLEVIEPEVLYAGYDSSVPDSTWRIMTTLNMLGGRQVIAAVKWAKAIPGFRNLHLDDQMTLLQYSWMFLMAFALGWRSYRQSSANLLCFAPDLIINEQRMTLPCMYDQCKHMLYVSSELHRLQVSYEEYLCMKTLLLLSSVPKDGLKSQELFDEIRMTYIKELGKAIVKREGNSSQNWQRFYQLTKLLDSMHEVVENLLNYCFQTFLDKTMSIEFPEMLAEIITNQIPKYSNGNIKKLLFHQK
Chain of Dual specificity protein kinase CLK4 (Homo sapiens) (Q9HAZ1 whole entry, looked up): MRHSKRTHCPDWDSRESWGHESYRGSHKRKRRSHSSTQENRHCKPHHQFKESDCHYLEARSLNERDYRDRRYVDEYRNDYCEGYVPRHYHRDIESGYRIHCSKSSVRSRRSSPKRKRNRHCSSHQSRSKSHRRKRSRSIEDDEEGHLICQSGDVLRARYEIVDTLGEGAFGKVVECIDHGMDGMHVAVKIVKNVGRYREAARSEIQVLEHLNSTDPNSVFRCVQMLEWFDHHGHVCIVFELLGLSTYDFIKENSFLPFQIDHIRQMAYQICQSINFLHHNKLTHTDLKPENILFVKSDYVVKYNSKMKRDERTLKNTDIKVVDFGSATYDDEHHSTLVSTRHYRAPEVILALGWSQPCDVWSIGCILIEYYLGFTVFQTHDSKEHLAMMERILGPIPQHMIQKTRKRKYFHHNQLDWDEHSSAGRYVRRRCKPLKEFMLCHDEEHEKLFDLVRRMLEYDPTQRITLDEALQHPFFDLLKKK
Chain of Cytochrome P450 3A4 (Homo sapiens) (P08684 whole entry, looked up): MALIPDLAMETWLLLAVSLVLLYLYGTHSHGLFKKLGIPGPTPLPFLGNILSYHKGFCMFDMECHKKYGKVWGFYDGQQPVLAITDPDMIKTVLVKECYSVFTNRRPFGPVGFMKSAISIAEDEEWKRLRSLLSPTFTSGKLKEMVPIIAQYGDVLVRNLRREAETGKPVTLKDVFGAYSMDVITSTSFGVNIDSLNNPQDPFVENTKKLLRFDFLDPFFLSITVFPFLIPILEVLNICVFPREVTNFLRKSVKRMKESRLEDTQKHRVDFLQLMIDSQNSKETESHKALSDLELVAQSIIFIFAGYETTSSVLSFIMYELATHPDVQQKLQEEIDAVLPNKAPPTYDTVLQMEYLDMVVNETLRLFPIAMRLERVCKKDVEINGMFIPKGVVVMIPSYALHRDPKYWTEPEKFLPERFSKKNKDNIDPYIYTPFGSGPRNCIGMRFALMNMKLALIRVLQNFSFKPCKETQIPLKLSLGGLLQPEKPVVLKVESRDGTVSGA

Structure (SMILES): COc1ccc(Oc2ncc3nc(CCc4ccccc4)c(=O)n(C[C@H]4CCCO4)c3n2)cc1
- activity change, negative = inhibition [1]: -25.6% (inactive)
- activity change, negative = inhibition [2]: -6.61% (inactive)
- activity, negative = inhibition [3]: -17.3% (inactive)
- Potency [4]: > 9.22 µM (inactive)
- Potency [5]: > 46 µM (inactive)
- outcome [6]: inactive
- Potency [7]: inactive
- Potency [8]: inactive
- Potency [9]: inactive
- Potency [10]: inactive
- Potency [11]: inactive
- Potency [12]: inactive
- max response [13]: 6.27% (inactive)
- Potency [14]: 35.5 µM (active)

Structure (SMILES): COc1ccc(-n2c(=O)c(-c3ccccc3)nc3cnc(N4CCNCC4)nc32)cc1
- Potency [15]: > 11.4 µM (inactive)
- Potency [16]: 15.8 µM (active)
- Potency [4]: > 9.22 µM (inactive)
- Potency [5]: > 46 µM (inactive)
- outcome [6]: inactive
- Potency [7]: inactive
- Potency [17]: 3.16 µM (active)
- Potency [8]: inactive
- Potency [9]: inactive
- Potency [11]: inactive
- Potency [12]: inactive
- max response [13]: 0.755% (inactive)

Structure (SMILES): COc1ccc(-c2nc3cnc(N4CCNCC4)nc3n(-c3ccccc3)c2=O)cc1
- Potency [15]: > 11.4 µM (inactive)
- Potency [4]: > 9.22 µM (inactive)
- outcome [6]: inactive
- Potency [7]: inactive
- activity change, negative = inhibition [18]: 3% (inactive)
- max response [18, 21]: 10.3%
- max response [18, 22]: 4.43%
- Potency [12]: inactive
- Potency [19]: inactive

Structure (SMILES): COCCn1c(=O)c(CCc2ccccc2)nc2cnc(N3CCN(C)CC3)nc21
- Potency [15]: > 11.4 µM (inactive)
- activity change, negative = inhibition [1]: 2.87% (inactive)
- activity change, negative = inhibition [2]: -7.4% (inactive)
- activity, negative = inhibition [3]: -8.57% (inactive)
- Potency [4]: > 9.22 µM (inactive)
- Potency [5]: > 46 µM (inactive)
- Potency [7]: inactive
- activity change, negative = inhibition [18]: 5.96% (inactive)
- max response [18, 21]: -2.68%
- max response [18, 22]: 4.85%
- Potency [12]: inactive
- max response [13]: 0.276% (inactive)

Structure (SMILES): O=C(Nc1cccc(F)c1)N1CCCC2(CCNCC2)C1
- Potency [15]: > 11.4 µM (inactive)
- activity change, negative = inhibition [1]: -6.17% (inactive)
- Potency [16]: inactive
- activity change, negative = inhibition [2]: 12.2% (inactive)
- activity, negative = inhibition [3]: -5.47% (inactive)
- Potency [5]: > 46 µM (inactive)
- outcome [6]: inactive
- Potency [7]: inactive
- Potency [20]: inactive
- Potency [12]: inactive
- max response [13]: 8.67% (inactive)

Structure (SMILES): Cc1ccccc1-c1nc(N2CCN(C)CC2)c2ccccc2n1
- Potency [15]: > 11.4 µM (inactive)
- Potency [16]: 3.98 µM (active)
- activity change, negative = inhibition [2]: 0.11% (inactive)
- activity, negative = inhibition [3]: 0.381% (inactive)
- Potency [4]: > 46 µM (inactive)
- Potency [5]: > 46 µM (inactive)
- outcome [6]: inactive
- Potency [20]: inactive
- Potency [8]: inactive
- Potency [9]: inactive
- Potency [11]: 28.2 µM (active)
- Potency [12]: inactive
- Potency [19]: 20 µM (active)

Structure (SMILES): O=C(c1cc(C(F)(F)F)cc(C(F)(F)F)c1)N1CCC2(CC1)CCN(c1ccccn1)CC2
- Potency [15]: 10.2 µM (inactive)
- activity change, negative = inhibition [1]: -6.99% (inactive)
- Potency [16]: inactive
- activity, negative = inhibition [3]: -1.33% (inactive)
- Potency [5]: > 46 µM (inactive)
- Potency [7]: inactive
- activity change, negative = inhibition [18]: -8.11% (inactive)
- max response [18, 21]: 10.4%
- max response [18, 22]: 1.85%
- Potency [12]: inactive
- max response [13]: 25.1% (inactive)

Source: PubChem BioAssay (NCATS)
